Data: PubChem BioAssay AID651821 (The Scripps Research Institute Molecular Screening Center, 2012)
“And” between values parts separate entries of the source, which are not always exact repeats. Equal values may be shown once. Screen size: about 370,000 compounds; about 4,700 (1.3%) were called active.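 How the source made its calls: active means inhibition above the plate cutoff, the mean of all test compounds on that plate plus 3 SD (cut at about 35% in these data); inactive means the rest.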 Shown is part of a subset that was picked to be rich in actives. A structure can be active in one record and inactive in another.

assay: small molecules binding CAG repeat RNA – biochemical, fluorescence, primary screen (AID 651821); details: r(CAG) RNA repeat, TO-PRO-1 dye displacement fluorescence; at 3 µM; stronger effect = higher value;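 further: 0% = DMSO alone and 100% = 100 µM mitoxantrone as full dye displacement; higher means more dye released from RNA so lower well fluorescence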

Question: For `CN(C)S(=O)(=O)c1cccc(-c2nn(-c3ccccc3)cc2/C=C2\SC(=S)N(CC(=O)O)C2=O)c1`, which inhibition is on record?
Answer: 63.9% (active)

Question: For `COc1ccccc1C1CC(=O)n2c(nc(-c3ccccc3)c2-c2ccccc2)S1` (stereo unspecified), which inhibition is on record?
Answer: 9.44% (inactive)

Question: For `C[C@@H]1CN([C@H](C)CO)S(=O)(=O)c2ccc(C#C[C@@H](C)O)cc2O[C@@H]1CN(C)Cc1ccc(-c2ccccc2)cc1`, which inhibition is on record?
Answer: 4.36% (inactive)

Question: Which inhibition does the source give for `CC(=O)Nc1ccc(NC(=O)c2ccc3c(c2)C(=O)N(c2ccccc2C)C3=O)cc1` here?
Answer: -2.08% (inactive)

Question: Which inhibition does the source give for `Cc1ccc(NC(=O)N2c3ccccc3SC2c2ccco2)c(C)c1` (stereo unspecified) here?
Answer: 5.91% (inactive)

Question: Which inhibition does the source give for `CC(=O)N1CCc2cc(S(=O)(=O)NCCC(=O)N3CCCC3)ccc21` here?
Answer: 0.89% (inactive)

Question: Which inhibition does the source give for `CCOc1ccc(-n2c(SCC(=O)Nc3cc(C)c(NC(=O)c4ccccc4)cc3OC)nnc2-c2cccc(Cl)c2)cc1` here?
Answer: 12.6% (inactive)

Question: With `Cc1ccc(-n2c(SCC(=O)Nc3cccc4ccccc34)nnc2-c2ccco2)cc1` as the compound, how does the inhibition read?
Answer: 6.64% (inactive)

Question: For `COc1cccc(CC(=O)N2CCN(C(=O)C(=O)c3cccc(C(F)(F)F)c3)CC2)c1`, which inhibition is on record?
Answer: -1.34% (inactive)

Question: With `O=C(C=CC(=O)Nc1ccc(F)cc1F)Nc1ccc(F)cc1F` as the compound, how does the inhibition read?
Answer: 0.56% (inactive)

Question: Which inhibition does the source give for `Cc1cc(O)c(NC(=O)c2ccc(C)c([N+](=O)[O-])c2)cc1C` here?
Answer: 4.43% (inactive)

Question: Which inhibition does the source give for `O=C(COc1ccccc1Cl)Nn1cnnc1` here?
Answer: 2.37% (inactive)

Question: With `N#CC1(NC(=O)COC(=O)Cc2n[nH]c(=O)c3ccccc23)CCCCC1` as the compound, how does the inhibition read?
Answer: -1.83% (inactive)

Question: Which inhibition does the source give for `Cc1cc(NS(=O)(=O)c2ccc(NC(=O)CSc3nnc(-c4ccc(C(C)(C)C)cc4)n3Cc3ccco3)cc2)nc(C)n1` here?
Answer: 37% (active)

Question: Which inhibition does the source give for `CCCC(=O)N1CCC1(C)C(=O)NS(=O)(=O)c1ccc(Cl)cc1` (stereo unspecified) here?
Answer: 3.6% (inactive)

Question: Which inhibition does the source give for `Cc1ccccc1OCC(=O)Nc1nnc(S(=O)(=O)N2CCCC2)s1` here?
Answer: 37.6% (active)

Question: For `CC(Oc1ccccc1[N+](=O)[O-])C(=O)N/N=C/c1ccoc1` (stereo unspecified), which inhibition is on record?
Answer: 6.95% (inactive)

Question: For `COc1ccc2[nH]c3c(C)c4cc[n+](C)cc4c(C)c3c2c1`, which inhibition is on record?
Answer: 39.2% (active)

Question: For `COC(=O)C1=C(C)N(Cc2ccc(F)cc2)C(=S)NC1c1cccc(Cl)c1` (stereo unspecified), which inhibition is on record?
Answer: 3.4% (inactive)

Question: Which inhibition does the source give for `COC(=O)C1=C(C)N(Cc2ccc(C(F)(F)F)cc2)C(=NCc2ccccc2)NC1c1ccccc1C(F)(F)F` (stereo unspecified) here?
Answer: 1.95% (inactive)

Question: Which inhibition does the source give for `Cc1cc(C(=O)OCC(=O)Nc2nccs2)c2ccccc2n1` here?
Answer: 6.91% (inactive)

Question: Which inhibition does the source give for `Cc1[nH]c2ccccc2c1CC(=O)Nc1ccc(Nc2cccnc2)c(-c2cccc(Cl)c2)c1` here?
Answer: 14.1% (inactive)

Question: Which inhibition does the source give for `COc1cccc(-c2coc3cc4oc(=O)c(CC(=O)O)c(C)c4cc23)c1` here?
Answer: 46.5% (active)

Question: Which inhibition does the source give for `Cc1ccc(S(=O)(=O)CCC(=O)OCC(=O)N(C)C2CCS(=O)(=O)C2)cc1` (stereo unspecified) here?
Answer: 2.79% (inactive)

Question: With `Cc1ccc(NC(=O)C(c2ccccc2)N2CCN(C(=O)c3ccco3)CC2)cc1` (stereo unspecified) as the compound, how does the inhibition read?
Answer: 4.43% (inactive)

Question: For `COc1ccc(SSc2ccc(OC)cc2C(=O)O)c(C(=O)O)c1`, which inhibition is on record?
Answer: 2.51% (inactive)

Question: With `Cc1cc(NS(=O)(=O)c2ccc(NC(=O)C(C)Oc3cccc(C)c3C)cc2)nc(C)n1` (stereo unspecified) as the compound, how does the inhibition read?
Answer: 18.4% (inactive)

Question: With `C/C(=N\NC(=O)c1ccc(NS(=O)(=O)c2cccs2)cc1)c1ccc2ccccc2c1` as the compound, how does the inhibition read?
Answer: 19.2% (inactive)

Question: For `CC1(C(=O)NS(=O)(=O)c2ccc(C#N)cc2)CCN1C(=O)CC1CCCC1` (stereo unspecified), which inhibition is on record?
Answer: 1.94% (inactive)

Question: With `CCOc1ccc2sc(NS(=O)(=O)c3ccc(N)cc3)nc2c1` as the compound, how does the inhibition read?
Answer: 9.5% (inactive)

Question: With `Cc1cccc(NC(=O)C[C@H]2CC[C@H]3[C@@H](COc4ccc(NC(=O)Nc5ccccc5)cc4C(=O)N3C)O2)c1` as the compound, how does the inhibition read?
Answer: 10.2% (inactive)

Question: For `CC(C)(C)c1ccc(CSc2nnc(-c3cccs3)o2)cc1`, which inhibition is on record?
Answer: -0.86% (inactive)

Question: Which inhibition does the source give for `C=CCN=C1NC(c2cccc(C(F)(F)F)c2)C(C(=O)OC)=C(C)N1C` (stereo unspecified) here?
Answer: 6.1% (inactive)

Question: Which inhibition does the source give for `COc1ccc(COC(=O)NC(C(=O)O)c2ccccc2)cc1` (stereo unspecified) here?
Answer: 41.2% (active)

Question: For `Cc1ccc(OCCCC(=O)Nc2ccc(S(=O)(=O)Nc3cc(C)nc(C)n3)cc2)cc1`, which inhibition is on record?
Answer: 24.9% (inactive)

Question: For `O=C(Nc1nncs1)c1ccccc1NS(=O)(=O)c1cccs1`, which inhibition is on record?
Answer: 36.4% (active)

Question: With `CC1=C(C(=O)Nc2cc(C)ccn2)C(c2cnn(C)c2)C2=C(CC(c3ccccc3)CC2=O)N1` (stereo unspecified) as the compound, how does the inhibition read?
Answer: -6.66% (inactive)

Question: For `O=S(=O)(Nc1ccc2ccccc2c1)N1CCCCC1`, which inhibition is on record?
Answer: 4.05% (inactive)

Question: For `C/C=C/c1ccc(OCC(=O)NNC(=O)CN(C)S(=O)(=O)c2ccc(C)cc2)c(OC)c1`, which inhibition is on record?
Answer: 1.87% (inactive)

Question: With `COC(=O)C(Cc1c[nH]c2ccccc12)NC(=O)CCNC(=O)c1ccco1` (stereo unspecified) as the compound, how does the inhibition read?
Answer: 2% (inactive)

Question: Which inhibition does the source give for `CC(=O)Oc1c(C(=O)c2nnc(C)o2)c(=O)n(Cc2ccccc2)c2ccccc12` here?
Answer: 2.47% (inactive)

Question: For `O=C1c2cccc3cccc(c23)C(=O)N1CCCCCc1n[nH]c(=S)o1`, which inhibition is on record?
Answer: 38.4% (active)

Question: For `Cc1c(NC(=O)Nc2cccc([N+](=O)[O-])c2)c(=O)n(-c2ccccc2)n1C`, which inhibition is on record?
Answer: -1.07% (inactive)

Question: With `COC(=O)[C@]12C[C@H](CC(=O)NCc3ccccc3)C(=O)N(Cc3ccccc3)C1=C[C@H](COCc1ccccc1)O[C@@H]2C` as the compound, how does the inhibition read?
Answer: 8.61% (inactive)

Question: With `O=C1/C(=C/c2ccc(F)cc2)SC(=S)N1NS(=O)(=O)c1ccccc1` as the compound, how does the inhibition read?
Answer: 55.7% (active)

Question: For `COc1cc(=O)[nH]c(=O)n1C(=O)Cc1ccccc1`, which inhibition is on record?
Answer: 5.86% (inactive)

Question: Which inhibition does the source give for `COC(=O)[C@]12C[C@H](CC(=O)N3CCOCC3)C(=O)N(Cc3ccc(Cl)cc3Cl)C1=C[C@H](COCc1ccccc1)O[C@@H]2C` here?
Answer: 4.28% (inactive)

Question: For `CCOC(=O)C1=C(C(=O)OCC)C2N(Cc3ccc(C#N)cc3)c3ccccc3[C@@]23C[C@@H](C(=O)OC)N(S(=O)(=O)c2ccc(F)cc2)C3=N1` (stereo partly specified), which inhibition is on record?
Answer: 15.6% (inactive)

Question: With `CCOC(=O)c1csc(NC(=O)Nc2cccc(OC)c2)n1` as the compound, how does the inhibition read?
Answer: 61.3% (active)

Question: Which inhibition does the source give for `Cc1ccc(CNC(=O)C2CCN(S(=O)(=O)c3ccc4nc5c(c(C(=O)O)c4c3)CC(C)CC5)CC2)cc1` (stereo unspecified) here?
Answer: 51.8% (active)

Question: Which inhibition does the source give for `CCc1nnc(NS(=O)(=O)c2ccc(NC(=S)NC(=O)c3cccs3)cc2)s1` here?
Answer: 59% (active)

Question: Which inhibition does the source give for `COc1ccc(NC(=O)CSc2nc(NS(=O)(=O)c3ccc(C)cc3)cc(=O)[nH]2)cc1` here?
Answer: 13.4% (inactive)

Question: With `Cc1cc(OC(=O)NCCc2ccc(F)cc2)ccc1F` as the compound, how does the inhibition read?
Answer: 1.32% (inactive)

Question: With `COC(=O)c1ccc(COc2ccc(/C=C/C(=O)c3ccc(OC)c(CSCC(=O)O)c3)cc2OC)cc1` as the compound, how does the inhibition read?
Answer: 43.7% (active)

Question: Which inhibition does the source give for `CC1CCCN(c2cccc3c2S(=O)(=O)N(Cc2ccc(F)cc2)[C@@H](C)[C@H](c2ccccc2)O3)C1` (stereo partly specified) here?
Answer: 1.44% (inactive)

Question: Which inhibition does the source give for `Cc1ccc(NS(=O)(=O)c2ccc(N/N=C/c3ccccc3OCC(=O)O)c([N+](=O)[O-])c2)c(C)c1` here?
Answer: 86.9% (active)

Question: Which inhibition does the source give for `Clc1ccc(-n2c(COc3ccccc3)nnc2SCc2nc3ccccc3[nH]2)cc1` here?
Answer: 2.7% (inactive)

Question: For `CC(=NNC(N)=O)c1ccc(Cl)c(-n2cccc2)c1`, which inhibition is on record?
Answer: 1.94% (inactive)

Question: Which inhibition does the source give for `CCOC(=O)Cc1csc(SCC(=O)NC(C)C23CC4CC(CC(C4)C2)C3)n1` (stereo unspecified) here?
Answer: -11.4% (inactive)

Question: Which inhibition does the source give for `COc1ccc(NC(=O)CSCc2ccc([N+](=O)[O-])cc2)cc1OC` here?
Answer: -1.63% (inactive)

Question: For `O=C(COC(=O)CCCN1C(=O)c2cccc3cccc(c23)C1=O)NC1CCS(=O)(=O)C1` (stereo unspecified), which inhibition is on record?
Answer: -0.32% (inactive)

Question: For `CCCNC(=O)C1CC(=O)N(c2ccc(OCc3ccccc3)cc2)C1` (stereo unspecified), which inhibition is on record?
Answer: 1.21% (inactive)

Question: With `CCOC(=O)N1CCN(C(=O)C[C@@H]2C(=O)N(CCc3ccc(Cl)cc3)C3=CCCC[C@]32C(=O)OCC)CC1` as the compound, how does the inhibition read?
Answer: 3.44% (inactive)

Question: Which inhibition does the source give for `Cc1ccc(S(=O)(=O)N2CC3C(=O)C[C@@H](c4ccccc4Cl)N(S(=O)(=O)c4ccc(C)cc4)C3CC2c2ccccc2)cc1` (stereo partly specified) here?
Answer: 8.71% (inactive)

Question: With `C=C(C)CNC(=S)Nc1ccc(S(=O)(=O)Nc2cnc3ccccc3n2)cc1` as the compound, how does the inhibition read?
Answer: 19.2% (inactive)

Question: Which inhibition does the source give for `COC(=O)C1=C(C)N(Cc2cccc(C(F)(F)F)c2)C(=NCc2ccccc2)NC1c1ccc(Cl)cc1` (stereo unspecified) here?
Answer: 6.45% (inactive)

Question: For `Cc1nc2ccc(C(=O)N3CCN(C(=O)C(C)(C)C)CC3)cc2n1C1CCCC1`, which inhibition is on record?
Answer: 0.89% (inactive)

Question: For `O=C(Nc1ccc(S(=O)(=O)Nc2nccs2)cc1)c1cc(=O)[nH]c2ccccc12`, which inhibition is on record?
Answer: 25.9% (inactive)

Question: For `COC(=O)c1c(-c2ccc(OC)cc2)c2c(c3c4ccccc4n(S(=O)(=O)c4ccc(C)cc4)c13)C(=O)N(C)C2`, which inhibition is on record?
Answer: 14.9% (inactive)

Question: Which inhibition does the source give for `O=C(O)c1[nH]c2ccccc2c1C(c1cccc(O)c1)c1c(C(=O)O)[nH]c2ccccc12` here?
Answer: 61.1% (active)

Question: With `O=C1CC(c2ccccc2)=NN1c1ccc([N+](=O)[O-])cc1` as the compound, how does the inhibition read?
Answer: 45.5% (active)

Question: For `O=[N+]([O-])c1cc(S(=O)(=O)Nc2cccc(Cl)c2)ccc1N=Nc1c(O)[nH]c2ccccc12`, which inhibition is on record?
Answer: 8.1% (inactive)

Question: Which inhibition does the source give for `COc1ccc(CN2C(CC(=O)Nc3cccnc3)c3ccc(C(F)(F)F)cc3S2(=O)=O)cc1` (stereo unspecified) here?
Answer: 1.65% (inactive)

Question: With `CCc1c(-c2ccccc2OC)ncn1CCc1ccccc1OC` as the compound, how does the inhibition read?
Answer: -2.09% (inactive)

Question: Which inhibition does the source give for `COc1ccc2c(C(C)c3ccc(N)cc3)cn(C)c2c1` (stereo unspecified) here?
Answer: 5.87% (inactive)

Question: With `O=C(c1c[nH]c2ccccc12)N1CCC(Oc2cccnc2)CC1` as the compound, how does the inhibition read?
Answer: 0.25% (inactive)

Question: For `CC(C)C[C@H](NC(=O)CC1CCCC1)C(=O)N1CCC[C@H]1C(=O)NCc1ccccc1`, which inhibition is on record?
Answer: -2.39% (inactive)

Question: Which inhibition does the source give for `O=[N+]([O-])c1cc(Cl)cc(/C=N/NC(=S)Nc2cc(S(=O)(=O)N3CCOCC3)ccc2Cl)c1O` here?
Answer: 37.7% (active)

Question: Which inhibition does the source give for `Cc1ccccc1NC(=O)C1CCN(c2ncccn2)CC1` here?
Answer: -0.95% (inactive)

Question: For `CO/N=C(\C(=O)N[C@@H]1C(=O)N2C(C(=O)O)=C(COC(C)=O)CS[C@H]12)c1csc(N)n1` (stereo in doubt), which inhibition is on record?
Answer: 31% (inactive) and 22.6% (inactive) and 37.5% (active)

Question: For `O=C(Nc1nonc1-c1ccc(Cl)cc1)c1ccco1`, which inhibition is on record?
Answer: -0.35% (inactive)
